PubChem BioAssay (Tox21)
Results filed as inconclusive are left out. Calls of active or inactive are those of the source. The call rests on the fitted dose curve; in most records, active means well fitted activation curve with a large enough effect in the repeat runs; inconclusive means weak or mixed curves; inactive means flat fitted curve, though single readings scatter.

Assay: A CellTox Green Cytotoxicity Assay to monitor cytotoxicity in HEK293 cells - 16 hour (AID 1224888); further: nearly all actives have a fitted effect of over 35% in size
Settings: CellTox Green fluorescence; series mostly up to 76.8 µM; activity change: at the top concentration
Text: National Center for Advancing Translational Sciences [NCATS]
NIH Chemical Genomics Center [NCGC]
U.S. Environmental Protection Agency [EPA]
National Institutes of Environmental Health Sciences [NIEHS]
National Toxicology Program [NTP]
Cell-based models are critical for drug discovery. Determining the natural cytotoxic effects resulting from test compounds is an essential research activity. A CellTox Green Cytotoxicity Assay to monitor cytotoxicity in real time of continues cell culture during 40 hours of the compound treatment was used to screen Tox21 10K library compounds in Hek293 cells. CellTox Green Cytotoxicity Assay is a nonlytic, homogeneous, biofluorescent method to measure cytotoxicity in cell culture after experimental manipulation. The assay system uses a proprietary asymmetric cyanine dye that is excluded from viable cells but preferentially stains the dead cell's DNA. […] Viable cells produce no appreciable increases in fluorescence. Therefore, the fluorescence signal produced by the binding interaction with dead cell DNA is proportional to cytotoxicity.
The mixture of Hek293 cell suspension and reagents were dispensed at 600cells/6 ul/well in 1536-well tissue culture treated black solid bottom plates using a Multidrop dispenser. After the assay plates were incubated at a 37 C/5% CO2 incubator for 5 hours, 23 nL of compounds dissolved in DMSO, positive and negative controls was transferred to the assay plate by a pintool work station. The plates were incubated at 37 C for 40 hours. The fluorescence intensity were measured at 0h, 8h, 16h, 24h, 32h and 40h time points using ViewLux plate reader during compound treatment.
On the % scale 0 is the no-effect control and ±100 the full control effect.

| Compound | activity change |
| --- | --- |
| CCCCCCC(=O)CCCCCC/C=C/C[C@@H](O)[C@H](O)[C@@](N)(CO)C(=O)O | -6.94% [at 15.8 µM, stronger effect = higher value] (inactive) |
| ClC(Cl)(Cl)Cl | 3.8% (inactive) |
| CC(=O)OCC1=C(C(=O)O)N2C(=O)[C@@H](N)[C@H]2SC1 | 2.87% [at 15.8 µM, stronger effect = higher value] (inactive) |
| C=C1C[C@@H]2[C@H](CC[C@]3(C)C(=O)CC[C@@H]23)[C@@]2(C)C=CC(=O)C=C12 | 0.236% [at 35.3 µM, stronger effect = higher value] (inactive) |
| ClCC1CO1 (stereo not given) | -12.2% (inactive) |
| CCC1(c2ccccc2)C(=O)N(COC)C(=O)N(COC)C1=O | -0.322% [at 35.3 µM, stronger effect = higher value] (inactive) |
| CCC(C)C(C)(COC(N)=O)COC(N)=O (stereo not given) | -6.19% [at 35.3 µM, stronger effect = higher value] (inactive) |
| CC(C)(C)C(=O)C(Cl)Cl | -7.34% (inactive) |
| CC(C)(O)C(Cl)(Cl)Cl | -3.76% [at 35.3 µM, stronger effect = higher value] (inactive) |
| CC(C)[C@]12CC(=O)[C@H](C)[C@H]1C2 | 10% (inactive) |
| CC[C@@H](CO)NC(=O)[C@@H]1C=C2c3cccc4c3c(cn4C)C[C@H]2N(C)C1 | -9.96% [at 35.3 µM, stronger effect = higher value] (inactive) |
| CCC(CC)(CNC(=O)CCCO)c1cccc(OC)c1 | -0.0658% [at 35.3 µM, stronger effect = higher value] (inactive) |
| CCCOC(=O)c1cncn1C(C)c1ccccc1 (stereo not given) | -2.64% [at 35.3 µM, stronger effect = higher value] (inactive) |
| COc1ccc(CN2CCNCC2)c(OC)c1OC | 3.86% [at 35.3 µM, stronger effect = higher value] (inactive) |
| CCN1CCCC1CNC(=O)C(O)(c1ccccc1)c1ccccc1 (stereo not given) | -6.68% [at 35.3 µM, stronger effect = higher value] (inactive) |
| CON(C)C(=O)Nc1ccc(Br)cc1 | -6.49% (inactive) |
| COc1ccc2c(C(=O)c3ccc(Cl)cc3)c(C)n(CC(=O)O)c2c1 | 4.95% [at 35.3 µM, stronger effect = higher value] (inactive) |
| O=CCCl | -14.6% (inactive) |
| CN(C)C1CCCCC1 | 0.631% (inactive) |
| ClCCN1CCCC1 | 5.53% [at 35.3 µM, stronger effect = higher value] (inactive) |

| Compound | activity change |
| --- | --- |
| Cn1c(CCCC(=O)O)nc2cc(N(CCCl)CCCl)ccc21 | 5.58% [at 35.3 µM, stronger effect = higher value] (inactive) |
| CCOC1Oc2ccc(OS(C)(=O)=O)cc2C1(C)C (stereo not given) | -7.26% (inactive) |
| CCN[C@@H](C)Cc1ccccc1 | -6% (inactive) |
| CNC(=O)NC(O)C(Cl)(Cl)Cl (stereo not given) | -8.51% [at 35.3 µM, stronger effect = higher value] (inactive) |
| CCCOc1nn(C(=O)NS(=O)(=O)c2ccccc2C(=O)OC)c(=O)n1C | -17.5% (inactive) |
| COC(=O)c1ccccc1CS(=O)(=O)NC(=O)Nc1nc(OC)cc(OC)n1 | 0.374% (inactive) |
| Clc1cc2c(cc1Cl)Oc1cc(Cl)c(Cl)cc1O2 | -25.8% [at 0.29 µM, stronger effect = higher value] (inactive) |
| CCC(C)(C#N)N=NC(C)(C#N)CC (stereo not given) | -15.6% (inactive) |
| CCOC(=O)NC(C)(C)Cc1ccc(Cl)cc1 | 21.5% [at 35.3 µM, stronger effect = higher value] (inactive) |
| C=CCCC#N | -0.509% (inactive) |
| O=C/C=C/c1ccco1 | 3.7% (inactive) |
| O=P(O)(O)CN(CP(=O)(O)O)CP(=O)(O)O | 27.1% [at 15.8 µM, stronger effect = higher value] (inactive) |
| O=C1CCCCC1Cl (stereo not given) | -0.22% (inactive) |
| CNC(=O)Oc1cc(C)c(N(C)C)c(C)c1 | -4.13% (inactive) |
| CCNP(=S)(OC)O/C(C)=C/C(=O)OC(C)C (stereo not given) | -4.06% (inactive) |
| COC1=CC(=O)O[C@@H](/C=C/c2ccccc2)C1 | -0.299% (inactive) |
| COP(=O)(OC)O/C(C)=C/C(=O)N(C)C | -9.11% (inactive) |
| COc1cc(CCN)cc(OC)c1OC | 18.8% (inactive) |
| OP(O)c1ccccc1 | -12% (inactive) |
| ClCCCCCCCl | -6.13% (inactive) |
